A number with no mark means an inactive call. Activity calls are given as the source filed them. Rule as the data show it: active = inhibition above about 44%; inactive = the rest.
Each compound was assayed against Steroidogenic factor 1 (Homo sapiens) (UniProt Q13285) (assay: inverse agonism at SF1 nuclear receptor – cell-based, luminescence, high throughput, counter-screen for LRH-1 inverse agonist project (AID 651614;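 also: cells cotransfected with StAR promoter reporter and SF1 expression vector; 0% = vehicle on cells with receptor and 100% = vehicle on cells lacking receptor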)). Conditions: cell-based SF1 luciferase reporter, at 3.6 µM, stronger effect = higher value.
Chain of Steroidogenic factor 1 (Homo sapiens) (Q13285 whole entry, looked up): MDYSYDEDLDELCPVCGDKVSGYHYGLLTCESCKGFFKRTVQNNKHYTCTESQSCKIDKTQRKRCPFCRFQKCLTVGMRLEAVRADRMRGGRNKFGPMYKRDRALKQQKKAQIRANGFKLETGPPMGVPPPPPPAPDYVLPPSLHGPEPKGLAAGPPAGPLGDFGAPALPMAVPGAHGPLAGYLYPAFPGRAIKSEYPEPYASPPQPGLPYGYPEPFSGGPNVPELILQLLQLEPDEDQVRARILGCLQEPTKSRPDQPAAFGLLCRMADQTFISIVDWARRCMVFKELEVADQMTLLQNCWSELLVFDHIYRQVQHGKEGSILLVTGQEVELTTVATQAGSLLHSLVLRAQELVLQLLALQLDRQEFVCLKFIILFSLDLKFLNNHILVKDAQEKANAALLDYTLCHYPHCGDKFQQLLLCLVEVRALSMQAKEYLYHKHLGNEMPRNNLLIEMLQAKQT
With `CCN(CC)c1nc(-c2ccccn2)nc(-c2ccccc2)c1C#N` the inhibition was 55.7% (active).
`COc1ccc(-c2cc(NC=O)c3ncc(-c4ccc(OC)c(OC)c4)n3c2)c(OC)c1` was tested, and the inhibition was 62% (active).
With `CCn1c2ccccc2c2cc(/C=N/n3c(-c4cc(C)[nH]n4)n[nH]c3=S)ccc21` the inhibition was 31.7%.
For `O=C(N/N=C/c1cc2c3c(c1O)CCCN3CCC2)c1ccccc1O`, the inhibition was 87.2% (active).
With `Cc1cc(C)c2c(=O)[nH]c(SCC(=O)Nc3ccc(Br)cc3)nc2n1` the inhibition was 30.6%.
In the case of `O=C(Cc1c(F)cccc1Cl)Nc1ccncc1`, the inhibition is reported as 43.5% (active).
For `Nc1cccc(OCCCCCOc2cccc(N)c2)c1`, the inhibition was 54% (active).
In the case of `O=C1C=C(NCc2ccco2)C2(CCCCC2)O1`, the inhibition is reported as 46.6% (active).
With `Cc1onc(-c2c(F)cccc2Cl)c1C(=O)Oc1ccccc1` the inhibition was 33.8%.
For `COC(=O)c1ccc(NC(=O)CSc2nc3ncccc3[nH]2)cc1`, the inhibition was 52.6% (active).
With `Oc1[nH]c2ccc(Br)cc2c1N=NC(=S)N1CCOCC1` the inhibition was 87.7% (active).
`Nc1nc2ccccc2cc1C(=O)NCc1ccc(-c2ccccc2)cc1` was tested, and the inhibition was 58.6% (active).
With `O=C(Nc1cccc2ccccc12)c1ccc([N+](=O)[O-])o1` the inhibition was 70.8% (active).
`Cc1onc(-c2ccccc2Cl)c1C(=O)O/N=C(\N)c1ccc([N+](=O)[O-])o1` was tested, and the inhibition was 62.5% (active).
With `COC(=O)c1ccc(CNC(=O)COC(=O)c2cc(Cl)nc(Cl)c2)cc1` the inhibition was 37.1%.
`Cc1cccc(NC(=O)CSc2ccc(-c3ccco3)nn2)c1C` was tested, and the inhibition was 39.2%.
For `CCOc1ccc(CCNC(=O)COC(=O)CCc2cc(OC)c(OC)c(OC)c2)cc1OCC`, the inhibition was 47.2% (active).

— PubChem BioAssay
